USP8 block: inhibitors of human USP8 deubiquitinase; inhibition, % at 20 µM; AID 1645853, 2021; 47,000 tested, 4.2% active; purified USP8, Ub-rhodamine cleavage fluorescence, 30 min
USP30 inh: inhibitors of human USP30 deubiquitinase; Ubiquitin carboxyl-terminal hydrolase 30 (Homo sapiens), Q70CQ3; 47,000 tested, 5.3% active; purified USP30, Ub-rhodamine cleavage fluorescence; inhibition, % at 25 µM
USP28 block: inhibitors of human USP28 deubiquitinase; Ubiquitin carboxyl-terminal hydrolase 28 (Homo sapiens), Q96RU2; purified USP28, Ub-rhodamine cleavage fluorescence, 30 min; inhibition, % at 25 µM; 47,000 tested, 3% active; AID 1645857, 2021
USP17 inh: inhibitors of human USP17 deubiquitinase | AID 1645855, 2021 | purified USP17, Ub-rhodamine cleavage fluorescence, 3 h | Ubiquitin carboxyl-terminal hydrolase 17-like protein 5 (Homo sapiens), A8MUK1 | inhibition, % at 50 µM | 47,000 tested, 6.5% active
Target sequence (A8MUK1 whole entry, looked up): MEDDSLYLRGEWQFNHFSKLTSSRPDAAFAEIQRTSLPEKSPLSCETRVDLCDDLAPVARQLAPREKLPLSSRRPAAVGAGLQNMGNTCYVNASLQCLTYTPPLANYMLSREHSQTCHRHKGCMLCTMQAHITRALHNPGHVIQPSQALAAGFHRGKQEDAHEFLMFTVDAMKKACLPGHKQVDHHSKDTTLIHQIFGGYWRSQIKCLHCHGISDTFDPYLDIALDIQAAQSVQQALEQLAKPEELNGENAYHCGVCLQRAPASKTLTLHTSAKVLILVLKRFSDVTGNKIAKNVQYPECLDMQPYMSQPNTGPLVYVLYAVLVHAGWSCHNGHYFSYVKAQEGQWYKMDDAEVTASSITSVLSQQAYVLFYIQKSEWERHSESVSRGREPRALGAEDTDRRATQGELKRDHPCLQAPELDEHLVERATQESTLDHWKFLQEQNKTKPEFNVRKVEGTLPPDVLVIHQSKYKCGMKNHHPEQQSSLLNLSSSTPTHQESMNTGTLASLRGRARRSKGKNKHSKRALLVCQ
* marks the source's active call; other numbers are inactive results; i = inactive; . = not tested or not shown. A selection: hits, their analogues and other compounds. The true share with any hit is near 14%. No stated cut-off is given here; in the data, active means inhibition above about 30%; inactive means the rest.

SMILES | USP8 block | USP30 inh | USP28 block | USP17 inh
CN1CC[C@@H]2[C@H]1CCCCN2C(=O)COc1ccc(F)cc1 | -50.0 | -31.7 | -6.7 | -29.0
O=C(CN1CC=C(c2ccccc2)CC1)Nc1ccccc1Cl | -5.2 | -0.3 | -20.2 | -7.9
O=C1CSC(c2ccc3c(c2)OCO3)c2c(n(C3CCCCCC3)[nH]c2=O)N1 (stereo unspecified) | 82.5* | 33.0* | 13.0 | 18.9
COCC(C)NC(=O)c1cc2cccnc2n(Cc2ccc(F)cc2)c1=O (stereo unspecified) | -0.6 | 30.8* | 19.4 | 37.8*
O=C(Cc1ccc(Cl)cc1)N1CCC2(CCCN2CCc2ccccc2)C1 (stereo unspecified) | -115.8 | -5.7 | 0.6 | -21.3
O=C(COc1ccc(F)cc1)N1CCN(Cc2ccncc2)CC1 | -9.7 | 6.2 | -9.8 | -2.8
Cc1nc2ccccn2c1CN1CCNCC1 | 1.8 | -1.6 | -3.5 | 5.9
CN1CCCC[C@@H]2N(C(=O)Cn3ccc(=O)[nH]c3=O)CCC[C@@]21C | 2.2 | 30.8* | 11.2 | 12.2
C=C/C(=C/C(=O)C[C@H](C)C[C@@H](C)CC[C@H](O)[C@H](C)C(=O)CC(O)[C@H](C)[C@@H](C)OC(=O)C[C@@H](O)C1=C(C)C(=O)OC1=O)CC (stereo partly specified) | 77.3* | 54.0* | 90.0* | 87.5*
Cc1ccn2c(=O)cc(COC(=O)C(O)(c3ccccc3)c3ccccc3)nc2c1 | -4.9 | -22.7 | 2.0 | -11.0
CNC(=O)NC(=O)COC(=O)c1c(C)n(C2CC2)c2ccc(OC)cc12 | 13.2 | -7.7 | 8.6 | 10.3
C/C=C1/CN2CC[C@]34C(=C(C(=O)OC)[C@H]1C[C@H]23)Nc1c(O)cccc14 | 86.5* | -98.6 | -35.1 | 37.3*
CO[C@@H]1C[C@H]2C=C[C@H]3[C@H]4O[C@]2(/C(C)=C/[C@@H](C)[C@@H]([C@H](C)O)OC1=O)[C@@H]3[C@H](O)[C@@H](C)[C@H]4O | 0.0 | 9.4 | -4.3 | -10.3
O=C(Nc1nccs1)c1cccn(Cc2ccc(Cl)c(Cl)c2)c1=O | 3.3 | 5.2 | 2.3 | 31.1*
O=C1CC2(CCNCC2)Oc2ccc(O)cc21 | -0.7 | 13.1 | 1.6 | 15.5
CC1(C)CC(n2[nH]c(=O)c3c2NC(=O)CSC3c2ccc(OCc3ccccc3)cc2)CCO1 (stereo unspecified) | 24.7 | 53.2* | 25.5 | 25.3
Oc1ccc2ccccc2c1CN1CC=C(c2ccccc2)CC1 | 34.9* | -13.5 | -2.8 | 11.5
O=C(Nc1nc2ccc([N+](=O)[O-])cc2s1)c1cccn(Cc2ccc(F)cc2)c1=O | 0.6 | -4.7 | -5.8 | 4.6
CC(C)CN1CCO[C@@H]2CCN(C(=O)c3ccno3)CC[C@H]21 | -121.3 | -13.9 | -0.4 | -16.2
CCN1CCC2(COCc3c(C)nc(-c4ccccc4)nc32)C1 (stereo unspecified) | 3.9 | 14.0 | 35.6* | -4.0
COc1c2c(c(O)c3c1C(=O)c1c(cc(O)c(C)c1O)C3=O)-c1c(cc3c(c1O)C(=O)OC3O)CC2 (stereo unspecified) | 71.6* | 59.3* | 88.0* | 94.4*
CC1CC[C@]2(NC1)O[C@H]1C[C@H]3[C@@H]4CC[C@H]5C[C@@H](O[C@@H]6O[C@H](CO)[C@H](O[C@@H]7O[C@H](CO)[C@@H](O)[C@H](O[C@@H]8OC[C@@H](O)[C@H](O)[C@H]8O)[C@H]7O[C@@H]7O[C@H](CO)[C@@H](O)[C@H](O)[C@H]7O)[C@H](O)[C@H]6O)CC[C@]5(C)[C@H]4CC[C@]3(C)[C@H]1[C@@H]2C (stereo partly specified) | -12.5 | 41.4* | 18.6 | 62.3*
Cc1cc(C)nc(-n2nc(C)c3c2NC(=O)CSC3c2ccc(F)cc2F)n1 (stereo unspecified) | 1.6 | 77.2* | 2.1 | 45.3*
c1cc(-c2nccc(CN3CCCC4(CCCCC4)C3)n2)ccn1 | 37.0* | 24.1 | 7.3 | 13.7
Cc1cc(CN2C[C@H](OCC(=O)N(C)C)[C@H]3OCCC[C@H]32)no1 | 9.2 | 4.9 | 0.0 | 3.9
SMILES | USP8 block | USP30 inh | USP28 block | USP17 inh
CO/C1=C\C(C)=C\[C@@H](C)[C@@H](O)[C@H](C)C/C(C)=C/C=C/[C@H](OC)[C@@H]([C@@H](C)[C@@H](O)[C@H](C)[C@@]2(O)C[C@@H](OC(=O)/C=C/C(=O)NC3=C(O)CCC3=O)[C@H](C)[C@@H](C(C)C)O2)OC1=O | -7.1 | -60.2 | 19.0 | 39.8*
CCOc1ccc(C2SCC(=O)Nc3c2c(=O)[nH]n3C2CCCCC2)cc1 (stereo unspecified) | 87.9* | 35.3* | 11.9 | 13.7
COc1ccc(C2SCC(=O)Nc3c2c(=O)[nH]n3C2CCCCCC2)cc1 (stereo unspecified) | 25.2 | 10.0 | -3.2 | 50.4*
O=C1C=CC(O)C2C1CC13SSC4(CC5C(=O)C=CC(O)C5N4C1=O)C(=O)N23 (stereo unspecified) | 2.5 | 60.3* | 1.9 | -17.1
COc1ccc(C2SCC(=O)Nc3c2c(=O)[nH]n3C2CCCC2)cc1 (stereo unspecified) | -1.7 | 0.0 | -20.2 | -7.8
CC1Oc2cc3c(-c4c(O)cc(O)c5c(O)c6c(cc45)OC(C)C(C)C6=O)c(O)cc(O)c3c(O)c2C(=O)C1C (stereo unspecified) | 59.1* | 34.6* | 89.8* | 81.0*
C=C1[C@H]2C[C@@]3(C4C[C@@H]5[C@@]6(C)CC[C@H](O)[C@@]5(C4N(CC)C6)[C@@H]3CC2=O)[C@@H]1O | -4.0 | . | . | -0.2
O=C(O)c1cccc2nc3ccccc3nc12 | 7.7 | -10.1 | 0.3 | 38.8*
Cc1cc(C)nc(-n2nc(C)c3c2NC(=O)CSC3c2ccc(O)cc2)n1 (stereo unspecified) | -128.0 | -35.1 | -20.7 | -42.2
OC(CNC1CCCC1)c1ccccc1 (stereo unspecified) | 1.2 | . | . | -2.0
COCC(O)C1OC(=O)C(O)CC2C=CC3C4OC2(/C(C)=C\C1C)C3C(O)C(COC)C4OC(=O)c1ccc[nH]1 (stereo unspecified) | 2.6 | 38.1* | 8.9 | -0.4
CC(C)[C@@H](C)/C=C/[C@@H](C)C1CCC2=C3C(CCC21C(=O)O)[C@@]1(C)CC[C@H](OC(=O)[C@@H](N)[C@@H](OS(=O)(=O)O)C(C)C)C[C@@]12O[C@H]2[C@@H]3O (stereo partly specified) | -272.2 | -185.3 | 21.9 | 24.2
O=C1NCC2(CCCN(Cc3ccncc3)C2)Oc2ccccc21 (stereo unspecified) | -4.4 | -191.9 | -66.0 | -60.3
COc1cccc2c1NC(=O)C21CCN(C(=O)Nc2cccc3ccccc23)CC1 | 97.4* | 19.8 | 22.6 | 91.9*
O=C(CN1CCCc2ccccc21)Nc1ccc(Cl)cc1C(=O)c1ccccc1 | -12.3 | . | . | -7.1

Screening data (PubChem)
